The record followed here is PubChem BioAssay (NCI).

Several values for one entry are separate records, joined by “and”; a condition that tells them apart may be missing. Equal entries are not always repeated. This is part of a sample that, as a whole, favours compounds with a hit. Of some 79,000 tested, about 15% had one in any assay. Values without a mark were called inactive. Activity calls are given as the source filed them. Cut-off read from the data, not from the text of the source: active = growth inhibition above about 70%; inactive = the rest.

Assay [1] can be described thus: NCI Yeast Anticancer Drug Screen. Data for the rad50 strain (AID 155).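 Note: 0% = growth of vehicle-only cultures of the same strain.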 The note with it: S. cerevisiae rad50 strain growth inhibition, stronger effect = higher value. In a few lines:
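Compounds were tested on a yeast strain with an engineered DNA damage repair alteration; the reported value is growth inhibition normalised to vehicle treatment.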

Assay [2] is described as follows: NCI Yeast Anticancer Drug Screen. Data for the mec2-1 strain (AID 157). To be noted: S. cerevisiae mec2-1 strain, stronger effect = higher value. In a few lines:
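Compounds were applied to mec2-1 yeast cells. Their growth was then compared with that of vehicle-treated cultures to give growth inhibition.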

A short description of assay [3]: NCI Yeast Anticancer Drug Screen. Data for the sgs1 mgt1 strain (AID 161).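 Note: 0% = growth of cultures given vehicle only.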 The note with it: S. cerevisiae sgs1 mgt1 strain, stronger effect = higher value. In a few lines: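 This yeast growth screen uses a strain with defined DNA-repair lesions; compound-treated growth is compared with vehicle-treated growth.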
Assay [4] in a line: NCI Yeast Anticancer Drug Screen. Data for the cln2 rad14 strain (AID 165).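 Note: 0% = growth equal to vehicle treated cultures.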 To be noted: S. cerevisiae cln2 rad14 strain, stronger effect = higher value. The method in brief:
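Strain: cln2 rad14 yeast, altered in cell cycle control and DNA damage repair. Read-out: growth inhibition vs vehicle.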

The nature of assay [5]: NCI Yeast Anticancer Drug Screen. Data for the bub3 strain (AID 167). To be noted: S. cerevisiae bub3 mutant strain, stronger effect = higher value. In a few lines: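 Growth of a checkpoint-deficient yeast mutant is measured after compound exposure. Values represent inhibition relative to vehicle.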
Assay [6] can be described thus: NCI Yeast Anticancer Drug Screen. Data for the mlh1 rad18 strain (AID 175). The note with it: S. cerevisiae mlh1 rad18 strain growth inhibition, stronger effect = higher value. In a few lines: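 A repair-deficient yeast strain is exposed to test compound, and growth is scored relative to vehicle-treated controls.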
Setting [7] is: at 5.0 µM (retest, dose inferred, filed as 0.5).
The mark [8] stands for this setting: at 50.0 µM (retest, dose inferred, filed as 5.0).

In the case of `O=CC(O)C(O)C(O)C(O)C(O)CO` (centres undefined), the growth inhibition in assay [1] (at 50.0 µM) is -13.5% and 36% and -23.8%; in assay [2] (at 50.0 µM), -1.55% and -10.8% and -7.35%; in assay [3] (at 50.0 µM), -8.85% and -1.5% and -6.45%; in assay [4] (at 50.0 µM) it was -56.4% and -44.2% and -19.8%; in assay [5] (at 50.0 µM), 7.5% and 25.1% and -0.4%; in assay [6] (at 50.0 µM), -12.4% and 19.2% and 4.25%.

As for `CC(C)(C)C1=CC(=CC=C2C=CN(CCO)C=C2)C=C(C(C)(C)C)C1=O`, the growth inhibition in assay [1] (setting [7]) was -2%; in assay [1] (setting [8]), 98% (active); in assay [1] (at 50.0 µM) it was 29.1%; in assay [2] (setting [7]) it was 0%; in assay [2] (setting [8]) it was 28%; in assay [2] (at 50.0 µM), 35.5%. In addition, the growth inhibition in assay [3] (setting [7]) is -3%; in assay [3] (setting [8]) it was 51%; in assay [3] (at 50.0 µM), 24.6%; in assay [5] (setting [7]), -5%; in assay [5] (setting [8]) it was 28%; in assay [5] (at 50.0 µM), 31.6%. For the same compound, the growth inhibition was -6% in assay [6] (setting [7]), 73% (active) in assay [6] (setting [8]) and 97% (active) in assay [6] (at 50.0 µM).

Turning to `O=C(CCc1ccccc1)COC(=O)c1ccc([N+](=O)[O-])cc1`, the growth inhibition was -13% in assay [1] (setting [7]); -14% in assay [1] (setting [8]); -10.4% in assay [1] (at 50.0 µM); -2% in assay [2] (setting [7]); -25% in assay [2] (setting [8]); 3.45% in assay [2] (at 50.0 µM). The growth inhibition is -26% in assay [4] (setting [7]); -14% in assay [4] (setting [8]); 10.9% in assay [4] (at 50.0 µM); -1% in assay [5] (setting [7]); -7% in assay [5] (setting [8]); 55% in assay [5] (at 50.0 µM). Besides, the values for the growth inhibition in assay [6] (setting [7]), in assay [6] (setting [8]) and in assay [6] (at 50.0 µM) were -15%, -23% and 16.4%, respectively.

`CC(CN(C)C)C(=O)c1ccccc1` (centres undefined): the growth inhibition was -3.95% and -8.85% and 34% in assay [1] (at 50.0 µM); -43.7% and -18.4% and 16.6% in assay [2] (at 50.0 µM); -4.85% and -15.9% and 18.1% in assay [3] (at 50.0 µM); 20.3% and -14.4% and 14.4% in assay [4] (at 50.0 µM); -23.1% and -11.6% and 18.4% in assay [5] (at 50.0 µM); 0.3% and -18.9% and 23.1% in assay [6] (at 50.0 µM).

Consider `CC(c1ccc2ccccc2c1)c1c(F)cccc1C(=O)O` (centres undefined), for which the growth inhibition in assay [1] (setting [7]) was 2%; in assay [1] (setting [8]), 50%; in assay [1] (at 50.0 µM) it was 98.7% (active); in assay [3] (setting [7]), 0%; in assay [3] (setting [8]) it was 12%; in assay [3] (at 50.0 µM) it was 97.2% (active). Further, the growth inhibition was -4% in assay [4] (setting [7]); 64% in assay [4] (setting [8]); 98.6% (active) in assay [4] (at 50.0 µM); -9% in assay [5] (setting [7]); 41% in assay [5] (setting [8]); 97.6% (active) in assay [5] (at 50.0 µM). Further, the growth inhibition in assay [6] (setting [7]) is -16%; in assay [6] (setting [8]) it was 61%; in assay [6] (at 50.0 µM), 98.5% (active).

With `CC12CCC3C(CCC4CC(O)CCC43C)C1CC1C2=NOC1O` (centres undefined), the growth inhibition was 0% in assay [1] (setting [7]); 99% (active) in assay [1] (setting [8]); 25.8% in assay [1] (at 50.0 µM); -2% in assay [2] (setting [7]); 99% (active) in assay [2] (setting [8]); 18.2% in assay [2] (at 50.0 µM). Besides, the growth inhibition in assay [4] (setting [7]) is -8%; in assay [4] (setting [8]), 99% (active); in assay [4] (at 50.0 µM) it was 21%; in assay [5] (setting [7]) it was -3%; in assay [5] (setting [8]), 99% (active); in assay [5] (at 50.0 µM), 73% (active). For the same compound, the growth inhibition was -1% in assay [6] (setting [7]), 99% (active) in assay [6] (setting [8]) and 56.7% in assay [6] (at 50.0 µM).

As to `CCCCCCCCCCCCCCN1CCSCC1`, the growth inhibition was 6% in assay [1] (setting [7]); 18% in assay [1] (setting [8]); 98.5% (active) in assay [1] (at 50.0 µM); 3% in assay [2] (setting [7]); 14% in assay [2] (setting [8]); 96% (active) in assay [2] (at 50.0 µM). Further, the growth inhibition is 5% in assay [4] (setting [7]); 14% in assay [4] (setting [8]); 98.6% (active) in assay [4] (at 50.0 µM); 9% in assay [5] (setting [7]); 21% in assay [5] (setting [8]); 99% (active) in assay [5] (at 50.0 µM). Also, the figures for the growth inhibition in assay [6] (setting [7]), in assay [6] (setting [8]) and in assay [6] (at 50.0 µM) were 5%, 12% and 98.8% (active), respectively.

As for `NCC(O)CSc1ccc(Cl)c(Cl)c1` (centres undefined), the growth inhibition in assay [1] (setting [7]) is 2%; in assay [1] (setting [8]), 11%; in assay [1] (at 50.0 µM), 8.95%; in assay [3] (setting [7]) it was 1%; in assay [3] (setting [8]), 16%; in assay [3] (at 50.0 µM), 18.8%. The growth inhibition is 5% in assay [4] (setting [7]); 9% in assay [4] (setting [8]); 74.8% (active) in assay [4] (at 50.0 µM); 3% in assay [5] (setting [7]); 3% in assay [5] (setting [8]); 17.2% in assay [5] (at 50.0 µM). Besides, the growth inhibition in assay [6] (setting [7]) was 4%; in assay [6] (setting [8]), 7%; in assay [6] (at 50.0 µM), 11.4%.

`CC1C2CCC3C4CC=C5CC(N(C)C)CCC5(C)C4CCC32CN1C` (centres undefined): the growth inhibition in assay [1] (at 50.0 µM) is -9.65% and 13.9% and -0.1%; in assay [2] (at 50.0 µM), -3.8% and 1% and -6.15%; in assay [3] (at 50.0 µM), -8% and 7.6% and -3.15%; in assay [4] (at 50.0 µM) it was 7.25% and 0.15% and 30.5%; in assay [5] (at 50.0 µM) it was -6.35% and 18.9% and 33.6%; in assay [6] (at 50.0 µM), 9.35% and 23.6% and -7.35%.

With `NC(=S)C(=S)N/C=C(/c1ccc(Cl)cc1)S(=O)(=O)Cc1ccc(Cl)cc1`, the growth inhibition in assay [1] (setting [7]) was 1%; in assay [1] (setting [8]), 98% (active); in assay [1] (at 50.0 µM), 97.3% (active); in assay [2] (setting [7]), -17%; in assay [2] (setting [8]), 99% (active); in assay [2] (at 50.0 µM), 96.2% (active). Also, the growth inhibition in assay [3] (setting [7]) is -3%; in assay [3] (setting [8]), 98% (active); in assay [3] (at 50.0 µM), 96.8% (active); in assay [5] (setting [7]), 21%; in assay [5] (setting [8]), 98% (active); in assay [5] (at 50.0 µM) it was 96.7% (active). In addition, the figures for the growth inhibition in assay [6] (setting [7]), in assay [6] (setting [8]) and in assay [6] (at 50.0 µM) were 4%, 98% (active) and 97.3% (active), respectively.

With `[C-]#[N+]C(C)(c1ccccc1)c1ccccc1`, the growth inhibition in assay [1] (setting [7]) was -117%; in assay [1] (setting [8]), 70% (active); in assay [1] (at 50.0 µM), 95.5% (active); in assay [3] (setting [7]), -48%; in assay [3] (setting [8]) it was 79% (active); in assay [3] (at 50.0 µM), 95.5% (active). The growth inhibition was -59% in assay [4] (setting [7]); 47% in assay [4] (setting [8]); 90.1% (active) in assay [4] (at 50.0 µM); -45% in assay [5] (setting [7]); 80% (active) in assay [5] (setting [8]); 94.2% (active) in assay [5] (at 50.0 µM). Further, the growth inhibition in assay [6] (setting [7]) is -101%; in assay [6] (setting [8]), 76% (active); in assay [6] (at 50.0 µM), 94.4% (active).

`[Cl][Co][Cl].[NH-]CC[N-]CC[N-]CC[NH-]`: the growth inhibition is 29.6% and -6.2% and 5.8% in assay [1] (at 50.0 µM); 16.8% and -10.4% and 22.6% in assay [2] (at 50.0 µM); 13.9% and 16.4% and 32.5% in assay [3] (at 50.0 µM); 28.4% and 16.1% and 18.5% in assay [4] (at 50.0 µM); 14.1% and 19.4% and 25.4% in assay [5] (at 50.0 µM); 6.35% and 12.3% and 47% in assay [6] (at 50.0 µM).
